Inconclusive results are not listed. Activity calls are given as the source filed them. Rule for the calls: active = hit-call score of the fitted dose curve at least 0.9, where 1 is the maximum; inconclusive = response in the unintended direction; inactive = score below 0.9.
Key:
[1] = target: human Ephrin type-A Receptor 1 (EphA1), EPHA1 (gene 2041) (UniProt P21709); experiment: NVS_ENZ_hEphA1: NovaScreen (NVS) Enzymatic Assay for human Ephrin type-A Receptor 1 (EphA1) (AID 2283158);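 note: activity is signal loss versus DMSO meaning EphA1 kinase inhibition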
How it was run: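 Recombinant kinase, fluorescent substrate, mobility-shift separation, fluorescence read at 1 h. Single-point duplicates at 25 uM; hits (e.g., ≥30% inhibition) run singleton concentration-response, max 50 uM. DMSO = negative control/baseline.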

[2] = target: Histone deacetylase 3 (Homo sapiens) (UniProt O15379); experiment: NVS_ENZ_hHDAC3: NovaScreen (NVS) Enzymatic Assay for human Histone Deacetylase 3 (HDAC3) (AID 2283163)
How it was run: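 Recombinant human HDAC3 with fluorescent substrate, 1 h after dosing; product separated from substrate by electrophoretic mobility shift and read by fluorescence. Primary screen at 25 uM in duplicate; actives (e.g. ≥30% inhibition) retested in concentration-response up to 50 uM.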

[3] = target: human Insulin Receptor (InsR), INSR (gene 3643) (UniProt P06213); experiment: NVS_ENZ_hInsR: NovaScreen (NVS) Enzymatic Assay for human Insulin Receptor (InsR) (AID 2283168)
Protocol: NVS_ENZ_hInsR is a biochemical, single-readout assay that uses extracted gene-proteins in a cell-free assay. Measurements were taken 1 hour after chemical dosing in a 384-well plate.NVS_ENZ_hInsR is one of one assay component(s) measured or calculated from the NVS_ENZ_hInsR assay. It is designed to make measurements of enzyme activity, a form of enzyme reporter, as detected with fluorescence intensity signals by Fluorescence and electrophoretic mobility shift technology.Data from the assay component NVS_ENZ_hInsR was analyzed into 1 assay endpoint. This assay endpoint, NVS_ENZ_hInsR, was analyzed in the positive analysis fitting direction relative to DMSO as the negative control and baseline of activity. Using a type of enzyme reporter, loss-of-signal activity can be used to understand changes in the enzymatic activity as they relate to the gene INSR. Furthermore, this assay endpoint can be referred to as a primary readout, because this assay has produced multiple assay endpoints where this one serves a enzymatic activity function. To generalize the intended target to other relatable targets, this assay endpoint is annotated to the kinase intended target family, where the subfamily is receptor tyrosine kinase.
Binding assays used specific radioligands (tritiated, iodinated) with non-radioactive competitive displacement ligands in agonist or antagonist protocols (as indicated) and various reference compounds and inhibitors to titrate specific binding to receptors and transporters. Most enzyme assays (CYPs, kinases, phosphatases, proteases, HDACs) used recombinant protein and specific substrates (fluorescence mostly, some colorimetric and radioactive) and inhibitors, followed by a biochemical separation of substrate and product. All assays for the biochemical HTS were initially run in duplicate at a single concentration (10 uM for CYP450 assays and 25 uM for all others). […]

[4] = target: human Esterase Plasma (ES), BCHE (gene 590) (UniProt P06276); experiment: NVS_ENZ_hES: NovaScreen (NVS) Enzymatic Assay for human Esterase Plasma (ES) (AID 2283157)
How it was run: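 Chemicals were added to plasma-extracted human enzyme in a cell-free format, and activity was read colorimetrically after 0.25 hour. Activity loss was referenced to DMSO; concentration-response top dose was 50 uM.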

[5] = target: Glycogen synthase kinase-3 beta (Homo sapiens) (UniProt P49841); experiment: NVS_ENZ_hGSK3b: NovaScreen (NVS) Enzymatic Assay for human Glycogen Synthase Kinase-3 beta (GSK3b) (AID 2283165)
How it was run: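 Recombinant enzyme with specific fluorescent substrate, 1 h, product separated by electrophoretic mobility shift. Primary duplicate screen at 25 uM; actives (e.g. 30% inhibition) followed in singleton concentration-response to 50 uM. Signal loss fitted versus DMSO.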

[6] = target: human Elastase, ELANE (gene 1991) (UniProt P08246); experiment: NVS_ENZ_hElastase: NovaScreen (NVS) Enzymatic Assay for human Elastase (AID 2283153)
How it was run: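 Cell-free elastase from human neutrophils, 1.5 h after dosing, activity read by absorbance. Primary screen in duplicate at 25 uM; hits (e.g., 30% inhibition) rerun in singleton concentration-response up to 50 uM, fitted versus DMSO.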

[7] = target: human Dual Specificity Protein Phosphatase 3 (DUSP3), DUSP3 (gene 1845) (UniProt P51452); experiment: NVS_ENZ_hDUSP3: NovaScreen (NVS) Enzymatic Assay for human Dual Specificity Protein Phosphatase 3 (DUSP3) (AID 2283152);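 note: phosphatase activity of recombinant human DUSP3 on a fluorogenic substrate without cells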
How it was run: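 Cell-free assay with recombinant human DUSP3 and fluorogenic substrate, read by fluorescence intensity. Primary screen ran duplicate at 25 uM; actives followed up in concentration series; loss of signal versus DMSO scored.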

[8] = target: human Janus Kinase 2 (Jak2), JAK2 (gene 3717) (UniProt O60674); experiment: NVS_ENZ_hJak2: NovaScreen (NVS) Enzymatic Assay for human Janus Kinase 2 (Jak2) (AID 2283169)
How it was run: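 Cell-free recombinant human JAK2 enzyme activity assay, fluorescence/electrophoretic mobility shift read 1 h after dosing. Screened in duplicate at 25 uM, then concentration-response up to 50 uM; activity as signal loss relative to DMSO.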

Sequence of human Esterase Plasma (ES), BCHE (gene 590) (P06276 whole entry, looked up): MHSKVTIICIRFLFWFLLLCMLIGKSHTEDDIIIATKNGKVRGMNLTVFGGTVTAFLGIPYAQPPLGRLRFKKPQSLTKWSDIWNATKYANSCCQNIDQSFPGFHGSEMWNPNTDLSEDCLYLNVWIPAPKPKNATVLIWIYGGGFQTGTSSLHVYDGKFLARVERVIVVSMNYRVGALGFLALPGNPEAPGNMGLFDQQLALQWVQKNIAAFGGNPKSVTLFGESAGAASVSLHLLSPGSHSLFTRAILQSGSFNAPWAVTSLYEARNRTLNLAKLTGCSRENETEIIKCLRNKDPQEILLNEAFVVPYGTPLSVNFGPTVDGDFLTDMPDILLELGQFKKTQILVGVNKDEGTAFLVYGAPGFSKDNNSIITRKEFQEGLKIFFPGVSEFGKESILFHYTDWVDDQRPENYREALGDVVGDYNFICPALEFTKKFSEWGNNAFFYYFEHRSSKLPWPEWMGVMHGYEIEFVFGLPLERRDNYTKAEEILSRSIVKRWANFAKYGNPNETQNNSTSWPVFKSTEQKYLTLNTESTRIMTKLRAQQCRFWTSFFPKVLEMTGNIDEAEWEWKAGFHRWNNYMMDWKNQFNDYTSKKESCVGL
Sequence of human Ephrin type-A Receptor 1 (EphA1), EPHA1 (gene 2041) (P21709 whole entry, looked up): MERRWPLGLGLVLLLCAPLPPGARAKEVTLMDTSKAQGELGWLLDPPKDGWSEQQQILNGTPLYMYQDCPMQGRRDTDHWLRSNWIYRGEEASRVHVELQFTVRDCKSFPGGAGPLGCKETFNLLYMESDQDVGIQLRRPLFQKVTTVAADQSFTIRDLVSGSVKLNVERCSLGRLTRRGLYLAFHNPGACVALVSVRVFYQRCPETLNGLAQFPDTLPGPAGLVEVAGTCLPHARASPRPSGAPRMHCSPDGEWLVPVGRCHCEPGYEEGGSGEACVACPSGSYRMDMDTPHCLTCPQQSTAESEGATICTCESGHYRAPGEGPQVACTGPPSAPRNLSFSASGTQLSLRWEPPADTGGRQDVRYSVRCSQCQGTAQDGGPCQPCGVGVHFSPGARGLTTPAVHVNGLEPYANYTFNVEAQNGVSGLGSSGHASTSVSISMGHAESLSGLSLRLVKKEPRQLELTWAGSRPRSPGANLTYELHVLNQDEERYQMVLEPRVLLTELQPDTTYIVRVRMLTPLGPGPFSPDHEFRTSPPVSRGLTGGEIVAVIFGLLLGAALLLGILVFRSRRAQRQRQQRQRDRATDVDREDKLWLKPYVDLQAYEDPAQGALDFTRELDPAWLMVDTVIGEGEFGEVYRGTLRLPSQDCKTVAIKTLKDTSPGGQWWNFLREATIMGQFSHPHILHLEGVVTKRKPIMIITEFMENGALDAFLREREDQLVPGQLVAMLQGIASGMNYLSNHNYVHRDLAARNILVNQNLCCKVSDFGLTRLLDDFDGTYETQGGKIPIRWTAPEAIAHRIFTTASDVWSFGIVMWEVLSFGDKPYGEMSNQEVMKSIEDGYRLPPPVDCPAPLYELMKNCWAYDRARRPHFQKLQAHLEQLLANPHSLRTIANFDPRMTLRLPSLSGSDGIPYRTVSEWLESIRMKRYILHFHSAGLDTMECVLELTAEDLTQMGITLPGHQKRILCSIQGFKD
Sequence of human Elastase, ELANE (gene 1991) (P08246 whole entry, looked up): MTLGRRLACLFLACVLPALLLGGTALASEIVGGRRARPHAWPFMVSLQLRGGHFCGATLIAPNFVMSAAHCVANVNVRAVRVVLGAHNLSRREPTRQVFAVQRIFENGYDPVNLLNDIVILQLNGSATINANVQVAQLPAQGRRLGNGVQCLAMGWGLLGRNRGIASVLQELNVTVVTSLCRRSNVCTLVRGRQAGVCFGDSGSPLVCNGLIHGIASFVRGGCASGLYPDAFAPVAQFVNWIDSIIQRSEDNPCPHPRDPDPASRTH
Sequence of Glycogen synthase kinase-3 beta (Homo sapiens) (P49841 whole entry, looked up): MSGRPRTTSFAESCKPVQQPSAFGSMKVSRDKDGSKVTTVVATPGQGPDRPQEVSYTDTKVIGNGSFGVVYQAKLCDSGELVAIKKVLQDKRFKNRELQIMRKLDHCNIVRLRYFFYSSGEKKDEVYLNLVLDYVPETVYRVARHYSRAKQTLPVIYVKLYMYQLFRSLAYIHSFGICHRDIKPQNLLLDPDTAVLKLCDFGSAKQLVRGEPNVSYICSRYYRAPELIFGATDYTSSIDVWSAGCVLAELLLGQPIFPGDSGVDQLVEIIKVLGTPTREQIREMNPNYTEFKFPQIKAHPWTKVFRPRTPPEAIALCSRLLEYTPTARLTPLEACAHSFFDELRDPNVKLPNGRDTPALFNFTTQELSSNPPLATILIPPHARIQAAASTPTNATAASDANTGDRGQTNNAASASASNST
Sequence of human Insulin Receptor (InsR), INSR (gene 3643) (P06213 whole entry, looked up): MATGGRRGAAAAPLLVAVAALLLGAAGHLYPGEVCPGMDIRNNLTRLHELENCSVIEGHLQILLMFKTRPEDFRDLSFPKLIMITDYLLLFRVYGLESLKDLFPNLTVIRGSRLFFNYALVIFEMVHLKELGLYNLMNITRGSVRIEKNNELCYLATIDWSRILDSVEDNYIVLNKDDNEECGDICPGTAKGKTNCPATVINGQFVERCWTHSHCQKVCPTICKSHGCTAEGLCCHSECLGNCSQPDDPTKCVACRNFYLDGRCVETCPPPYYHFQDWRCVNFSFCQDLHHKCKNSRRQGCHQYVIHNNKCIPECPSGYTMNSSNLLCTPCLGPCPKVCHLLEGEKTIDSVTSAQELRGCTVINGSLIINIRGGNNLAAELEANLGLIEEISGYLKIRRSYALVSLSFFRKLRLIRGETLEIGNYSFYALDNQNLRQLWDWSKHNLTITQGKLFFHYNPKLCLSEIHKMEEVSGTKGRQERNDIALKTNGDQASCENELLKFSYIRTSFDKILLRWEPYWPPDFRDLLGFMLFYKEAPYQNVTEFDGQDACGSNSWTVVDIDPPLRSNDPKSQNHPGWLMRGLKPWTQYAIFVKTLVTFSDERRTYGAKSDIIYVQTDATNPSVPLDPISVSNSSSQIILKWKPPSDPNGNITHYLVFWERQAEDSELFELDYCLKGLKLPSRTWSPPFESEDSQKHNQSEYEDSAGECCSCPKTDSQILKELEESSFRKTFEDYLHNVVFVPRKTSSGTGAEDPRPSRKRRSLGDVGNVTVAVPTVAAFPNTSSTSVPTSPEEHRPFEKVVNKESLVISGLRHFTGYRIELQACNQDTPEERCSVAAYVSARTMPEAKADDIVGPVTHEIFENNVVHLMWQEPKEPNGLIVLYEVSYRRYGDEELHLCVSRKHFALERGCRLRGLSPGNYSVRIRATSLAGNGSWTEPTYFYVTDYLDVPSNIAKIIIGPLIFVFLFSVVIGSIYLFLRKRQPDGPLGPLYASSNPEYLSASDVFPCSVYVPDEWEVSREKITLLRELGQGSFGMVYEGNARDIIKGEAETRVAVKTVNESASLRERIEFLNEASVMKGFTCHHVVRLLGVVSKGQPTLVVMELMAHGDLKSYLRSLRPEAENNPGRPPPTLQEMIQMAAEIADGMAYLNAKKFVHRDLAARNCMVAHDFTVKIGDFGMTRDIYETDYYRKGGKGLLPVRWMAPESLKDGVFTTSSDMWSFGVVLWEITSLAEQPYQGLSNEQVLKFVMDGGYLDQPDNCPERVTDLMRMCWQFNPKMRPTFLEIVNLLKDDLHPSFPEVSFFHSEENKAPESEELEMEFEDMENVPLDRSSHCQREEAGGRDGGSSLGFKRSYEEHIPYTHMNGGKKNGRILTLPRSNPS
Sequence of human Janus Kinase 2 (Jak2), JAK2 (gene 3717) (O60674 whole entry, looked up): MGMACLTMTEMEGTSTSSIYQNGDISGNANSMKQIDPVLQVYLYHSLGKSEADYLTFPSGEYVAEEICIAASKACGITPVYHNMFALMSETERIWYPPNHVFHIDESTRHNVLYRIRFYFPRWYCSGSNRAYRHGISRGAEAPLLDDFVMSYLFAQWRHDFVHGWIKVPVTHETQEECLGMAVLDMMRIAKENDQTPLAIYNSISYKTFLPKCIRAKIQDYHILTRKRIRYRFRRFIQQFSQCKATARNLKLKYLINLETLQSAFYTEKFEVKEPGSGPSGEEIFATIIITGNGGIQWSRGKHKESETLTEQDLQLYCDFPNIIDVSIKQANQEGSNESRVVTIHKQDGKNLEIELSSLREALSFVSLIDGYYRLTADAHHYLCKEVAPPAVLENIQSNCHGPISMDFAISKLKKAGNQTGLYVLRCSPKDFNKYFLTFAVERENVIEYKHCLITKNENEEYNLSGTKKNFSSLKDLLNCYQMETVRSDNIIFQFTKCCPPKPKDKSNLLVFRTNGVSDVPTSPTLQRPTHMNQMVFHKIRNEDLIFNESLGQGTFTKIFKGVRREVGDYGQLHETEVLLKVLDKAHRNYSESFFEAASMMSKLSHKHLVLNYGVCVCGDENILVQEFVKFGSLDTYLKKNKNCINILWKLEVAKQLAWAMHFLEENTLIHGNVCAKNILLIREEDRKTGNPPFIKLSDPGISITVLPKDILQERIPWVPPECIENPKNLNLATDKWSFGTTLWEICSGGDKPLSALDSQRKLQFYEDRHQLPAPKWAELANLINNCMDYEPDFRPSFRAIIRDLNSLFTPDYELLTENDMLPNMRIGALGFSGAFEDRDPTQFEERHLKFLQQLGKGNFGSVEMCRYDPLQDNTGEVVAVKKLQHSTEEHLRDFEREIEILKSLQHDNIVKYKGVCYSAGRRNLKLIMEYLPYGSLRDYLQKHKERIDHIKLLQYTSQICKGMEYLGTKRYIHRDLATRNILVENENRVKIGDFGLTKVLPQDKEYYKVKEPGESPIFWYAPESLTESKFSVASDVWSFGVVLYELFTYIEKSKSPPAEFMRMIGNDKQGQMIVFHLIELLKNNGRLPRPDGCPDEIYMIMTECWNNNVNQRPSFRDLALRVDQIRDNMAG
Sequence of human Dual Specificity Protein Phosphatase 3 (DUSP3), DUSP3 (gene 1845) (P51452 whole entry, looked up): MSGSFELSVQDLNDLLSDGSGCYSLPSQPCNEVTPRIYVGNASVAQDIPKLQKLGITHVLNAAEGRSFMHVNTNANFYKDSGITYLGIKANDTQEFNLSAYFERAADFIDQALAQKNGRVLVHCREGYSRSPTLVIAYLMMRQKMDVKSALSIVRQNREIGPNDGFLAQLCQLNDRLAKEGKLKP

## CC/C(=C(/CC)c1ccc(O)cc1)c1ccc(O)cc1
[1]
  outcome: inactive

## CC(=O)N1CCN(c2ccc(OC[C@H]3CO[C@](Cn4ccnc4)(c4ccc(Cl)cc4Cl)O3)cc2)CC1
[2]
  outcome: inactive

## COc1cc(C(=O)NC2CCN(C)CC2)ccc1Nc1ncc2c(n1)N(C1CCCC1)CC(F)(F)C(=O)N2C
[3]
  AC50: 0.00746 µM (active)

## CC1(C)NC(=O)N(c2ccc([N+](=O)[O-])c(C(F)(F)F)c2)C1=O
[1]
  outcome: inactive

## Clc1cc(Cl)c2c(c1)N=C1CCCCCN1C2
[4]
  AC50: 13.7 µM (active)
[1]
  outcome: inactive
[5]
  outcome: inactive

## c1ccc(C[n+]2cccc3ccccc32)cc1
[4]
  outcome: inactive
[2]
  outcome: inactive

## CCCCOC(=O)c1ccc(O)cc1
[4]
  outcome: inactive

## CCCCCCCCCCCO
[6]
  AC50: 27.4 µM (active)

## CCCCCCCCCCCCO
[5]
  outcome: inactive

## CCCCCCCCN(C)CCCCCCCC
[1]
  outcome: inactive

## CC[C@@H]1C[C@H](N(Cc2cc(C(F)(F)F)cc(C(F)(F)F)c2)C(C)=O)c2cc(C(F)(F)F)ccc2N1C(=O)OC(C)C
[6]
  outcome: inactive

## OC12N=C(c3ccccc3)SC1Cc1cc(Cl)ccc12 (centres undefined)
[7]
  AC50: 4.92 µM (active)
[5]
  outcome: inactive

## CN(C)c1ccc(C(=C2C=CC(=[N+](C)C)C=C2)c2ccc(N(C)C)cc2)cc1
[4]
  AC50: 1.62 µM (active)

## CCN(CC)C(=O)c1cc(S(=O)(=O)Cc2ccccc2)c(N2CCC(c3ccccc3)CC2)cc1N(CC)CCN(C)C
[4]
  AC50: 0.0737 µM (active)
[8]
  outcome: inactive

## O=C(O)c1ccccc1-n1cc(C(=O)O)c(=O)c2cc(Nc3c(F)cc(F)cc3Cl)c(Cl)cc21
[6]
  AC50: 18.4 µM (active)
[5]
  outcome: inactive

## O=C(O)c1ccccc1C(=O)OCc1ccccc1
[8]
  outcome: inactive

## O=c1ccc2ccccc2o1
[5]
  outcome: inactive

## CC(O)CC(C)(C)O (centres undefined)
[1]
  outcome: inactive

## CCCCCc1ccc(N)cc1
[1]
  outcome: inactive

## O=C1O[C@H]([C@@H](O)CO)C(O)=C1O
[6]
  outcome: inactive
[1]
  outcome: inactive
[3]
  outcome: inactive

## NCc1cccc(C2CCN(C(=O)c3ccc(C#Cc4ccccc4F)o3)CC2)c1
[4]
  AC50: 25 µM (active)

## CCO[Si](CCCNC(N)=O)(OCC)OCC
[8]
  outcome: inactive

## Oc1ccccc1
[5]
  outcome: inactive

## CC1=CC(=O)/C(=C(/C)O)C(=O)O1
[5]
  outcome: inactive

## OCCO
[3]
  outcome: inactive

## CCOC(=O)O[C@H](C)OC(=O)c1ccc2c(c1)cc(C(=O)NC1CCN(C(C)C)CC1)n2Cc1cc(-c2ccc(Cl)s2)on1
[4]
  AC50: 9.43 µM (active)

## O=C(OCCCCCCOC(=O)c1ccccc1)c1ccccc1
[8]
  outcome: inactive

## Cc1occc1C(=O)Nc1ccc(C(=O)N2CCC(F)(F)/C(=C\C(=O)N3CCC(N4CCCCC4)CC3)c3ccccc32)cc1
[4]
  outcome: inactive

## CN(C)C(=O)C1(N2CCCCC2)CCN(CC[C@@]2(c3ccc(Cl)c(Cl)c3)CN(C(=O)c3ccccc3)CCO2)CC1
[6]
  AC50: 19 µM (active)
[4]
  AC50: 17.5 µM (active)

## COc1cccc([C@H](O)C2CCN(CCc3ccc(F)cc3)CC2)c1OC
[4]
  AC50: 18.2 µM (active)
